# Shown are actives, neighbours in structure and some others; about 1.5% of the full set was active somewhere.
# HTT ATP protect: qHTS Multiplex Assay to Identify Dual Action Probes in a Cell Model of Huntington: Cytoprotection (ATP) | PC12 HTT-Q103 induced, cytoprotection, ATP luminescence, 40 h | Potency, µM (highest dose often 56.4 µM), for inactives: cytoprotection (ATP increase), most hits filed as activators | 230,000 tested, 0.14% active | AID 1471, 2008; further: % of control where 0% means no effect; nearly all actives have a fitted effect of over 45% in size
#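 Stable PC12 Q103-GFP cells in serum-supplemented, phenol red-free DMEM; induction by tebufenozide at 100 nM final; compound dose series; cell viability quantified luminescently from ATP.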
# Epigenetic reg: Quantitative High-Throughput Screen for Regulators of Epigenetic Control; 280,000 tested, 0.2% active; murine LDR cells, GFP reporter derepression, 30 h; AID 1865, 2009; Potency, µM (top dose mostly 53.9 µM), for inactives: at the top dose GFP activation, usual class: activators; further: % of control where 0% means no effect; nearly all actives have a fitted effect of over 60% in size
#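 In this reporter-derepression format, murine cells bearing a silenced integrated CMV-GFP locus incubate with test compound (30 h, 37 C), then are washed and imaged; fluorescent objects of 20–120 um count as induced cells.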
# LMNA splice mod: qHTS Assay for Modulators of Lamin A Splicing; HeLa LMNA splicing GFP/RFP minigene ratio, 48 h; AID 1487, 2009; Potency, µM (highest dose often 46.1 µM), inactives show top-dose ratio change, negative = inhibition, most hits filed as inhibitors; 200,000 tested, 0.01% active; active means well fitted inhibition curve with a large enough effect in the signal ratio, with a control signal flat, not every such curve was filed as active; inconclusive means small, poorly fitted or top-dose-only effect, or effect the other way, or a change in a side signal; the % refers to the signal ratio; further: on the % scale 0 is the no-effect control and ±100 the full control effect
#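 S3 HeLa stable clones carrying a lamin A-EGFP splicing minigene plus DsRed2 were seeded at 600 cells/well in Opti-MEM with 2% FBS, pin-dosed and incubated 48 h at 37°C. Acumen cytometry (488 nm) gave the GFP/RFP total-intensity ratio.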
# NPSR antag: qHTS Assay for Antagonists of the Neuropeptide S Receptor: cAMP Signal Transduction. Q6W5P4. CHO-NPSR cells, cAMP TR-FRET, antagonist mode. Potency, µM (series often up to 38.3 µM), for the others: top-dose activity change, negative = inhibition, usual class: inhibitors. 220,000 tested, 1% active; further: on the % scale 0 is the no-effect control and ±100 the full control effect; nearly all actives have a fitted effect of over 50% in size
# Target sequence (Q6W5P4 whole entry, looked up): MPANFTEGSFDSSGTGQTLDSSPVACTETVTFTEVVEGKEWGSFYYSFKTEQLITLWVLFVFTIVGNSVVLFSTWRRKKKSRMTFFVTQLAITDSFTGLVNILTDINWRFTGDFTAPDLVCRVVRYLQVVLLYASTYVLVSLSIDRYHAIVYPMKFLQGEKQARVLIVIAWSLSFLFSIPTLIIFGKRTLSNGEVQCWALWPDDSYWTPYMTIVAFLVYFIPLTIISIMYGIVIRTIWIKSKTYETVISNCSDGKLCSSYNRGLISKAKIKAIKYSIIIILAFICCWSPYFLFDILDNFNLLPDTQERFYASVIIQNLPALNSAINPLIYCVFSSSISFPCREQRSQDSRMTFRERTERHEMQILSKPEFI
# HTT aggregate: qHTS Multiplex Assay to Identify Dual Action Probes in a Cell Model of Huntington: Aggregate Formation (GFP) | PC12 HttQ103-GFP aggregates, Acumen cytometry, 40 h | Potency, µM (highest dose often 46.1 µM), for inactives: top-dose activity change, negative = inhibition, usual class: inhibitors | 220,000 tested, 1.1% active; further: on the % scale 0 is the no-effect control and ±100 the full control effect; nearly all actives have a fitted effect of over 60% in size
#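 PC12/HTTQ103-GFP, ecdysone-inducible; teb 100 nM; cpd qHTS titration; GFP aggregates read on laser cytometer, Ex 488/Em 500-530 nm.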
# Starred values were filed as active, the others as inactive; ? = inconclusive; . = no result shown; ! = a repeat was not active; [ ] = remark or other dose. Unless noted, the call rests on the fitted dose curve; in most records, active means well fitted curve in the direction sought with a large enough effect; inconclusive means small, poorly fitted or top-dose-only effect, or another doubt; inactive means no such curve, though single readings can be large; an effect the other way counts as inactive or inconclusive. Potency means the concentration at half of the fitted maximal effect.
SMILES,HTT ATP protect,Epigenetic reg,LMNA splice mod,NPSR antag,HTT aggregate
COc1ccc(CC(=O)Nc2ccc(-c3nc4ccccc4s3)cc2Cl)cc1OC,.,-1%,7%[46 µM],.,.
CCN(c1ccccc1)S(=O)(=O)c1nnc(NC(=O)COc2cccc(C)c2)s1,.,8.9µM*,14%[46 µM],.,.
Cc1nc2ccccc2c(=O)n1-c1ccc(NC(=O)C(F)(F)F)cc1,.,7%,25%[46 µM],.,.
COc1ccc(OC)c(NC(=O)c2ccc3c(SCC(=O)O)c4c(nc3c2)CCCC4)c1,.,1%,.,.,.
Cc1nn2c(N)c(C#N)cnc2c1-c1ccc(Cl)cc1,8%,-1%,2%,7.9µM*,-12%
CCOC(=O)c1ccc(CN(Cc2ccc(Br)cc2)S(=O)(=O)c2cccc(C(F)(F)F)c2)cc1,.,0%,-7%[46 µM],.,.
COc1ccc2[nH]cc(S(=O)(=O)c3ccc(C)c(C)c3)c(=O)c2c1,.,0%,.,.,.
Cc1ccc(Cl)cc1N1CCN(C(=O)CSc2nnc3n2C(C)(C)Cc2ccccc2-3)CC1,?,0%,?,?,7.9µM*
O=C(Nc1ccc(Cl)c(Cl)c1)Nc1nnc(CSc2ccccc2)s1,26%[10 µM],-3%,?,-40%,2.8µM*
Cc1ccc(OCC(=O)NNC(=S)NC(=O)C(C)(C)C)c(Br)c1,.,-1%,.,-16%,11µM*
COc1ccc(CCNC(=O)c2ccc3c(c2)CCN3S(C)(=O)=O)cc1,.,1%,.,.,.
Cn1cccc1C(=O)N1CCC2(CC1)CCN(c1ccccc1)CC2,-64%,.,.,.,.
CCCCn1c(CNC(=O)C23CC4CC(CC(C4)C2)C3)nnc1SCC(=O)Nc1ccc(F)cc1,.,-1%,.,.,.
O=C(/C=C\C=C/c1ccc2c(c1)OCO2)N1CCCCC1,-38%[40.3 µM],1%[16.9 µM],?,.,.
Cc1ccc(S(=O)(=O)C2C(=O)N(C)C3(C)CC2c2ccccc2O3)cc1C (configuration not stated),4µM*,-1%,-12%,-15%[46.1 µM],?
N=C(c1ccc2ccccc2c1)c1ccccc1Cc1ccccc1,3%[10 µM],.,.,.,.
Cc1ccc(NC(=O)N2CCN(C(=O)c3nsc4ccccc34)CC2)cc1C,.,-3%,?,.,.
Cc1cccc(-n2nc3c([n+]2[O-])CCc2nonc2-3)c1C,.,0%,5%,10%,-1%
Cc1ccc(S(=O)(=O)NC(C)C(=O)NC2CCCCCC2)cc1 (configuration not stated),-2%[0.074 µM],0%,6%,-7%[46.1 µM],0.89µM*
O=C(CSc1c2c(nc3ccccc13)CCC2)N1CCCC1,10µM*,7%,.,4%,?
CCN(CC)c1ccc(/C=N/NC(=O)c2ccc(O)cc2)cc1,-162%,0%,.,.,.
CCCCN(c1ccccc1)c1ncnc(N)c1[N+](=O)[O-],13%,-1%,?,-6%[46.1 µM],7.1µM*
Cc1nonc1NC(=O)CSc1nc2c(C)cccc2cc1C#N,-13%,16µM*,3%[46 µM],?,3%
O=C1NCN(c2ccccc2)C12CCN(CCCC(c1ccc(F)cc1)c1ccc(F)cc1)CC2,?,?,?,13µM*,14µM*
O=c1c2sc3ccccc3c2n(Cc2ccccc2)c(=O)n1CCc1ccccc1,.,0%,.,.,.
SMILES,HTT ATP protect,Epigenetic reg,LMNA splice mod,NPSR antag,HTT aggregate
Cc1cc(C)c2nc(SCC(=O)N3CC(=O)Nc4ccccc43)c(C#N)cc2c1,-82%[1.9 µM],10µM*,?,-21%[46.1 µM],-2%
CNC1=C(N(C(C)=O)c2ccc(Br)cc2)C(=O)c2ccccc2C1=O,.,-2%,?,-2%,11µM*
Cc1ccc(N=Nc2c(C)[nH]n(C(N)=S)c2=O)cc1,.,-1%,.,-3%,11%
Cc1nn(C)c(C)c1CN(C)S(=O)(=O)c1ccc(F)cc1,-13%[1.9 µM],1%,?,-1%[46.1 µM],-30%
COc1ccc2c(c1)[C@]1(C)CCC[C@](C)(CO)[C@@H]1CC2,10%,.,.,.,.
Cc1nc2c(Br)cc(Br)cc2cc1O,-2%,6%,?,?,11µM*
Cc1cc[n+](C2=C([O-])c3ccccc3C(=O)/C2=N\S(=O)(=O)c2cccs2)cc1C,-2%[10 µM],0%,?,-1%,10µM*
Cc1cc(C)c2c(N)c3cccc(C)c3nc2n1,.,12%,?,-14%,13µM*
Cc1nn(C)c(C)c1CN(C)S(=O)(=O)c1ccc2ccccc2c1,?,-2%,?,-18%[46.1 µM],7.9µM*
O=[N+]([O-])c1ccc(-c2nc3ccc([N+](=O)[O-])cc3[nH]2)cc1,-94%,-1%,13%,-1%[46.1 µM],18µM*
O=[N+]([O-])c1cc(C(F)(F)F)cc([N+](=O)[O-])c1NCCNC(=S)Nc1cccc(F)c1,-1%[10 µM],-1%,.,?,15%[9.22 µM]
CC(C)(C)c1ccc(-c2nnc(SCCC#N)n2C2CCCC2)cc1,26%[1.9 µM],0%,-21%,-27%[46.1 µM],11µM*
CCC(c1nnnn1Cc1ccco1)N(CCc1ccccc1)Cc1cc2cc(C)ccc2[nH]c1=O (configuration not stated),-17%[10 µM],-7%,?,?,28µM*
Cc1ccc(C2(c3ccc(C)cc3)CC2C(=O)Nc2ccc([N+](=O)[O-])cc2O)cc1 (configuration not stated),-68%,0%,?,?,7.1µM*
Cc1nn(-c2ccccc2)c(N)c1Sc1ccccc1[N+](=O)[O-],2%[10 µM],0%,-14%,-11%,3.5µM*
COc1cccc(NC(=O)c2oc3ccccc3c2NC(=O)C2CCCCC2)c1,.,-4%,.,.,.
O=C(O)CCCC(=O)N1N=C(c2c(-c3ccccc3)c3cc(Cl)ccc3[nH]c2=O)CC1c1cccs1 (configuration not stated),-33%[10 µM],0%,-5%,-4%,19%
COc1ccc2cc3c(N)nn(C(=O)c4cccc(F)c4)c3nc2c1,-22%[10 µM],0%,.,6%,1µM*
C[C@@H](CN(C)C)CN1c2ccccc2CCc2ccccc21,-14%[40.3 µM],0%[16.9 µM],?,.,0%[20.6 µM]
c1csc(-c2csc3ncnc(NCCCN4CCOCC4)c23)c1,26%[1.9 µM],0%,?,23%[46.1 µM],7.9µM*
CCN(CC)c1nc(-c2ccccn2)nc(-c2ccccc2)c1C#N,-124%,17%,?,-53%,5µM*
COc1ccccc1-c1nccc(NCc2cccnc2)n1,6%,.,-19%,.,.
COc1ccc(N2CCN(c3oc(/C=C/c4ccc(F)cc4)nc3C#N)CC2)cc1,.,5%,.,.,.
O=C(Cn1cnc2ccccc21)Nc1ccc(SC(F)F)cc1,5%[10 µM],-1%,?,0%,?

# Screening results: PubChem, National Center for Advancing Translational Sciences (NCATS)
